The values that follow come from PMC7862700, “An all-to-all approach to the identification of sequence-specific readers for epigenetic DNA modifications on cytosine”.

Common to all, as to experiment: DAPPL (digital affinity profiling via proximity ligation, sequencing); 10 mM Tris-HCl pH 7.5, 50 mM NaCl, 1 mM DTT, 4% glycerol, room temperature, 30 min; GST-TFs on glutathione beads, 16-mer random dsDNA library, 0.1% formaldehyde crosslink after washing; high values mean tight binding
In one test the target is T1, FLI1 (Homo sapiens, UniProt Q01543 1-452).
T1 sequence: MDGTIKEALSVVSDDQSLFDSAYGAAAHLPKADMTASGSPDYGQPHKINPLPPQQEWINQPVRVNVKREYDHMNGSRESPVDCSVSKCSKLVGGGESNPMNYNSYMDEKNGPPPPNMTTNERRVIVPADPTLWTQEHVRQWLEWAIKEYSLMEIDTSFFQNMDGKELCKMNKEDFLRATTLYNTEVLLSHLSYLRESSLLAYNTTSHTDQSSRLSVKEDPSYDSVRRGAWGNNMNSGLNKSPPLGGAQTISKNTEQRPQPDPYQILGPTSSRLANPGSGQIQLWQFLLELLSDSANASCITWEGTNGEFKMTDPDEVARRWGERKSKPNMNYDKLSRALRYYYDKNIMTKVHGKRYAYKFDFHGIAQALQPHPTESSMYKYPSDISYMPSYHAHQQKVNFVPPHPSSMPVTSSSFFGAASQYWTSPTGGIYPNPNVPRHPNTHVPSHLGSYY
The following applies: protein: recombinant; tags: N-terminal GST; dsDNA, one strand shown. The method in brief: (§1)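 Sequencing on an Illumina NextSeq500 followed washing, crosslinking with 0.1% formaldehyde, proximity ligation (BsaI/T4 ligase, 1 h, 37 °C) and PCR amplification of pools that had been incubated for 30 min at room temperature with 200 nmole of a random double-stranded 16-mer DNA library in Tris/NaCl/DTT/glycerol buffer. Each pool held DNA-barcoded human transcription factors, expressed in yeast as GST fusions and captured on glutathione beads, plus a tag-only sample. Binding signal is a hexamer's read frequency for a factor divided by its frequency in the tag-only sample.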

The target of the next test is T2, ELK1 (Homo sapiens, UniProt P19419 1-428).
T2 sequence: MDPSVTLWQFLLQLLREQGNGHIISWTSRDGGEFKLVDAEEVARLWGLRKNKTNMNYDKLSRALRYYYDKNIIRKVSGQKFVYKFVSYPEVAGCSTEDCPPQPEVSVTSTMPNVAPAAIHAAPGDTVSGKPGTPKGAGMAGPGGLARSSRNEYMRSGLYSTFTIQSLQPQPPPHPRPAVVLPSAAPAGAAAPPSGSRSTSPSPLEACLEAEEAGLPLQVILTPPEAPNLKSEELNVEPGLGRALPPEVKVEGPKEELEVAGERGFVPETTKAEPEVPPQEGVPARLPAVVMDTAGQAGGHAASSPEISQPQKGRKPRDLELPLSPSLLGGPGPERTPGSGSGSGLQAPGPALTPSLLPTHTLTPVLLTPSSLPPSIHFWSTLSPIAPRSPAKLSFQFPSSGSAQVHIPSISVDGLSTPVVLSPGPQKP
Particulars: protein: recombinant; tags: N-terminal GST; dsDNA, one strand shown. The method in brief:
as §1

The target in another test is T3, GABPA (Homo sapiens, UniProt Q06546 1-454).
T3 sequence: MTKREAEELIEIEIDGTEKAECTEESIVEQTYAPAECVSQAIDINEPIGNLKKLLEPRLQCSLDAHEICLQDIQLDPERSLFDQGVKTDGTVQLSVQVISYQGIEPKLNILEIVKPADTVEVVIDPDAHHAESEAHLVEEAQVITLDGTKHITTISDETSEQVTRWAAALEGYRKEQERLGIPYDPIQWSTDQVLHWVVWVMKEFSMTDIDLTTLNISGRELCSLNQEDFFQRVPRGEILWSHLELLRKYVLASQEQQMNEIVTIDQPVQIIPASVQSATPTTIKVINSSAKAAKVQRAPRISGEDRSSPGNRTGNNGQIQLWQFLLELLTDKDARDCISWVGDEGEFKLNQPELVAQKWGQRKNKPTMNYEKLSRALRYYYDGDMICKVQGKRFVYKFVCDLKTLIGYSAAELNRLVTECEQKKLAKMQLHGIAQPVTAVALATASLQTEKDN
The following applies: protein: recombinant; tags: N-terminal GST; dsDNA, one strand shown. The method in brief:
as §1

The target of another test is T4, ERG (Homo sapiens, UniProt P11308 1-479).
T4 sequence: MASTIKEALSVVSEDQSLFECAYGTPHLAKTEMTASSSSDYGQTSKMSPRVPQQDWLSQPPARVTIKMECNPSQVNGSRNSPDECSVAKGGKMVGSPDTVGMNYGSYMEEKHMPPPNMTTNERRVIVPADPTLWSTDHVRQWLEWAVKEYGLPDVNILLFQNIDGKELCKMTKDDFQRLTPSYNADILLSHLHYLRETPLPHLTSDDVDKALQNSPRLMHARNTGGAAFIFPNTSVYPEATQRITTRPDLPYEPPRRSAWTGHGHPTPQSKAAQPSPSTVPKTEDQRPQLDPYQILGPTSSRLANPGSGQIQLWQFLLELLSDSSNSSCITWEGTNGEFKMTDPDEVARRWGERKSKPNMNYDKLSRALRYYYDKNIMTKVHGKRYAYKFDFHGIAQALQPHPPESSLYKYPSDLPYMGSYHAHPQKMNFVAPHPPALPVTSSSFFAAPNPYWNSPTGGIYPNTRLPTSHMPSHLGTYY
Particulars: protein: recombinant; tags: N-terminal GST; dsDNA, one strand shown. The method in brief:
as §1

The next test concerns the target ELF1 (Homo sapiens, UniProt P32519 1-619). Particulars: protein: recombinant; tags: N-terminal GST; dsDNA, one strand shown. The method in brief:
as §1

The target in another test is T5, EHF (Homo sapiens, UniProt Q9NZC4 1-300).
T5 sequence: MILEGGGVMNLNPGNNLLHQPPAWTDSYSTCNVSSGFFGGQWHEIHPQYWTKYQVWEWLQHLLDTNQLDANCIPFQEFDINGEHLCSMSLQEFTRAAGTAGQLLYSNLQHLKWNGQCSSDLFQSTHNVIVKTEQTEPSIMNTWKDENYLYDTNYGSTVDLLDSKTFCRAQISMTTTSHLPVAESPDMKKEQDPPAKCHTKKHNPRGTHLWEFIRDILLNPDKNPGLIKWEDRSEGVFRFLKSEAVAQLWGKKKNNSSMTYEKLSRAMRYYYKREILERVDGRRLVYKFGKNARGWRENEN
Particulars: protein: recombinant; tags: N-terminal GST; dsDNA, one strand shown. The method in brief: as §1

The next test has as its target SPI1 (Homo sapiens, UniProt P17947 1-270). The following applies: protein: recombinant; tags: N-terminal GST; dsDNA, one strand shown. The method in brief:
as §1

Another test addresses SPIB (Homo sapiens, UniProt Q01892 1-262). Particulars: protein: recombinant; tags: N-terminal GST; dsDNA, one strand shown. The method in brief:
as §1

The next test addresses T6, ELK3 (Homo sapiens, UniProt P41970 1-407).
T6 sequence: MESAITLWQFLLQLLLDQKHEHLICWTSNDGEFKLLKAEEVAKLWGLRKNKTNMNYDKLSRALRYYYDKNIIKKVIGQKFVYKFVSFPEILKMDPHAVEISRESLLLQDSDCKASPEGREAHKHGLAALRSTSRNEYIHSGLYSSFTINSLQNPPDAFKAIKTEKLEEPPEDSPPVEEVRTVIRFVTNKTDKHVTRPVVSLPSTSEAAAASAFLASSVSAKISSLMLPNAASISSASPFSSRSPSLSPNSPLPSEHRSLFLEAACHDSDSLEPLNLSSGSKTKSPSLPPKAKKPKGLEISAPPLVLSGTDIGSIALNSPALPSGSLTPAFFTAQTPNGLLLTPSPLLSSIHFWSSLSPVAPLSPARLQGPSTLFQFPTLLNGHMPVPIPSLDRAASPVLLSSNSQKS
The following applies: protein: recombinant; tags: N-terminal GST; dsDNA, one strand shown. The method in brief:
as §1

Another test has as its target T7, FEV (Homo sapiens, UniProt Q99581 1-238).
T7 sequence: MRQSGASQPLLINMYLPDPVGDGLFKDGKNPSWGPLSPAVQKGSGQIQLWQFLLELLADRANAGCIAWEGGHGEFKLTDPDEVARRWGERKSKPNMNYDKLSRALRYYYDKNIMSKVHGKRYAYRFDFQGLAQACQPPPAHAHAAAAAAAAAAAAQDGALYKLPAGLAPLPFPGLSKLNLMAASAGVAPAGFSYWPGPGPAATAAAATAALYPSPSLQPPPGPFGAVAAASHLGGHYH
Particulars: protein: recombinant; tags: N-terminal GST; dsDNA, one strand shown. The method in brief:
as §1

A further test deals with ETV5 (Homo sapiens, UniProt P41161 1-510). Particulars: protein: recombinant; tags: N-terminal GST; dsDNA, one strand shown. The method in brief: as §1
In the next test the target is HSF1 (Homo sapiens, UniProt Q00613 1-529). The following applies: protein: recombinant; tags: N-terminal GST; chain copies: 3; dsDNA, one strand shown. The method in brief: as §1
Another test deals with T8, SPIC (Homo sapiens, UniProt Q8N5J4 1-248).
T8 sequence: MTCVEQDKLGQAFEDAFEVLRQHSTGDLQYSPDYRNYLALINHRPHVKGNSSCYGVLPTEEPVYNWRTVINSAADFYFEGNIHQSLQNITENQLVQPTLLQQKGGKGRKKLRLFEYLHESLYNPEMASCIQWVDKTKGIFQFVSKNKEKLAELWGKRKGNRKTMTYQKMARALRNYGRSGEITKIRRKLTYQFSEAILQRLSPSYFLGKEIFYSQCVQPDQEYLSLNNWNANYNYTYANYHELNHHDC
The following applies: protein: recombinant; tags: N-terminal GST; dsDNA, one strand shown. The method in brief:
as §1

In another test the target is ELF4 (Homo sapiens, UniProt Q99607 1-663). Particulars: protein: recombinant; tags: N-terminal GST; dsDNA, one strand shown. The method in brief:
as §1

For a further test, the target named is T9, ELK4 (Homo sapiens, UniProt P28324-2 1-405).
T9 sequence: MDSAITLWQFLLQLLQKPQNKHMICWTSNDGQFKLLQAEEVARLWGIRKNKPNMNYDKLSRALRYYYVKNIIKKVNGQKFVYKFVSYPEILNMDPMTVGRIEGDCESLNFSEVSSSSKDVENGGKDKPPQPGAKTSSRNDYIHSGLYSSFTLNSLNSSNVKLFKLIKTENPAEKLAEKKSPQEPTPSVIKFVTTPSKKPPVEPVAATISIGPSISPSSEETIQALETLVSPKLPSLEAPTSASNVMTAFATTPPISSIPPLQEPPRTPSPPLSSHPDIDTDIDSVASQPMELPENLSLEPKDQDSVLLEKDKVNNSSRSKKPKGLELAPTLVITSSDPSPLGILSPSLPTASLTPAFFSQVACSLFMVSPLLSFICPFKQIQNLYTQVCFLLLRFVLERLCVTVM
The following applies: protein: recombinant; tags: N-terminal GST; dsDNA, one strand shown. The method in brief: as §1

For the next test, the target named is T10, ETV2 (Homo sapiens, UniProt O00321 1-342).
T10 sequence: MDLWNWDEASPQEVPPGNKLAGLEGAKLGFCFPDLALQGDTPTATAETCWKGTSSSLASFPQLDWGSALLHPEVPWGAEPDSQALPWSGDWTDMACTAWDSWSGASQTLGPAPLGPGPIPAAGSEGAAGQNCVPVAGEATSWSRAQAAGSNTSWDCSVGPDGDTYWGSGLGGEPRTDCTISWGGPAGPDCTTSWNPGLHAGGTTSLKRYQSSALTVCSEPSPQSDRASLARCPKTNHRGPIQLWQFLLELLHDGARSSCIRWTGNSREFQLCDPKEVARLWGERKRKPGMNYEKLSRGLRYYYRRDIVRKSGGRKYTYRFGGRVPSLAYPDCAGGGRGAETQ
The following applies: protein: recombinant; tags: N-terminal GST; dsDNA, one strand shown. The method in brief: as §1

A further test has as its target T11, ELF3 (Homo sapiens, UniProt P78545 1-371).
T11 sequence: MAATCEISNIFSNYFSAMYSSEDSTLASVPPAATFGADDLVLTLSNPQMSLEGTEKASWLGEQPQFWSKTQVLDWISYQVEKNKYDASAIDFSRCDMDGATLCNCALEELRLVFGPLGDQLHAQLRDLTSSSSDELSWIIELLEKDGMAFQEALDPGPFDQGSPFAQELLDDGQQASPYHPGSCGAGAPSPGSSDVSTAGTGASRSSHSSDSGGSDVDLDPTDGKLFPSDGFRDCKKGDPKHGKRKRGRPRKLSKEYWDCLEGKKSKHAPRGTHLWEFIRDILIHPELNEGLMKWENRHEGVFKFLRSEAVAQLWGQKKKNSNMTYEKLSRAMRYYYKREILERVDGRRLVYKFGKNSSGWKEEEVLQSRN
Particulars: protein: recombinant; tags: N-terminal GST; dsDNA, one strand shown. The method in brief: as §1

The target in another test is ETV1 (Homo sapiens, UniProt P50549 1-477). Particulars: protein: recombinant; tags: N-terminal GST; dsDNA, one strand shown. The method in brief:
as §1

Sequence of ELF4 (Q99607 whole entry): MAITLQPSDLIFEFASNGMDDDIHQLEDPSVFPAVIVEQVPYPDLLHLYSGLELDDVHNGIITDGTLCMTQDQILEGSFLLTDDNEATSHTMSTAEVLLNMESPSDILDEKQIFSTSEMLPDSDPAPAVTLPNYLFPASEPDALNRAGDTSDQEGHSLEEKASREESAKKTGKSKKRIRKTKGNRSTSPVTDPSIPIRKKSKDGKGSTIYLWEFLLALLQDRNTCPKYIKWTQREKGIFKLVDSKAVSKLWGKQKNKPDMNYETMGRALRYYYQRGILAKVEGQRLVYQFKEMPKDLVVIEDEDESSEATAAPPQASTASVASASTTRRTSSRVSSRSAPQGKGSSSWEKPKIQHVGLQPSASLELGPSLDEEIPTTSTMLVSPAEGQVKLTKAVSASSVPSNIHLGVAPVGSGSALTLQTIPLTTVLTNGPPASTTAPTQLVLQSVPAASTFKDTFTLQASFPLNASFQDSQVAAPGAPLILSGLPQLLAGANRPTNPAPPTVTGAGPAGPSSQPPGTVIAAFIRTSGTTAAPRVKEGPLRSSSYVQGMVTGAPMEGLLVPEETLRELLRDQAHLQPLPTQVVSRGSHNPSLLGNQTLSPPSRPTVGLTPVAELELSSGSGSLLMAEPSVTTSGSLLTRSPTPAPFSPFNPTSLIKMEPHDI
Sequence of ETV1 (P50549 whole entry): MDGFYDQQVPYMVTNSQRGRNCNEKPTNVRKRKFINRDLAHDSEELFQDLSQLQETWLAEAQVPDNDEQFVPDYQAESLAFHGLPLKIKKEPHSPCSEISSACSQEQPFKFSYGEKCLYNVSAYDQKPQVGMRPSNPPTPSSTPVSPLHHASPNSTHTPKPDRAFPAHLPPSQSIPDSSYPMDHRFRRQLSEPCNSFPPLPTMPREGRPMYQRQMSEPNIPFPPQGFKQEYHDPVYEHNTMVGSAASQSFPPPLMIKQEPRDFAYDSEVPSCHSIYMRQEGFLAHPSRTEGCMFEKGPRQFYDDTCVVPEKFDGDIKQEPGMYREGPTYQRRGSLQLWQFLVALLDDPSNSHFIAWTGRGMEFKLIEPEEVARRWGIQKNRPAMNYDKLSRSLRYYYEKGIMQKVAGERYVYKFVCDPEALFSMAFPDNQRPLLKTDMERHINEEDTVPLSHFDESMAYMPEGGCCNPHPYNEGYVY
Sequence of ETV5 (P41161 whole entry): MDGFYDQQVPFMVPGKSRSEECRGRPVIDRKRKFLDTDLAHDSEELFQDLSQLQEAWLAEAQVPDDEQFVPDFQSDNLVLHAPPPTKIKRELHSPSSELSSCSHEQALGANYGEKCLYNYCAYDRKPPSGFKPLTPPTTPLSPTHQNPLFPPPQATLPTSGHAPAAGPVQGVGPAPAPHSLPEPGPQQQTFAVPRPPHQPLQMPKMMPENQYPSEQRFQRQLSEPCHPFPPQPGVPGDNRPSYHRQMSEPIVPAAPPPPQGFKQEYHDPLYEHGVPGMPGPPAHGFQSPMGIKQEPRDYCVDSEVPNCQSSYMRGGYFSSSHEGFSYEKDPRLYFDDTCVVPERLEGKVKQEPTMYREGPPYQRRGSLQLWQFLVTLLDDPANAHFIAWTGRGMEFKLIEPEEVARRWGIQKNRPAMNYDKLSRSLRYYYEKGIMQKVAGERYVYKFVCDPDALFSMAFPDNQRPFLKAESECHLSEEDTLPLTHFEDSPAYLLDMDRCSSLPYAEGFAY
Sequence of ELF1 (P32519 whole entry): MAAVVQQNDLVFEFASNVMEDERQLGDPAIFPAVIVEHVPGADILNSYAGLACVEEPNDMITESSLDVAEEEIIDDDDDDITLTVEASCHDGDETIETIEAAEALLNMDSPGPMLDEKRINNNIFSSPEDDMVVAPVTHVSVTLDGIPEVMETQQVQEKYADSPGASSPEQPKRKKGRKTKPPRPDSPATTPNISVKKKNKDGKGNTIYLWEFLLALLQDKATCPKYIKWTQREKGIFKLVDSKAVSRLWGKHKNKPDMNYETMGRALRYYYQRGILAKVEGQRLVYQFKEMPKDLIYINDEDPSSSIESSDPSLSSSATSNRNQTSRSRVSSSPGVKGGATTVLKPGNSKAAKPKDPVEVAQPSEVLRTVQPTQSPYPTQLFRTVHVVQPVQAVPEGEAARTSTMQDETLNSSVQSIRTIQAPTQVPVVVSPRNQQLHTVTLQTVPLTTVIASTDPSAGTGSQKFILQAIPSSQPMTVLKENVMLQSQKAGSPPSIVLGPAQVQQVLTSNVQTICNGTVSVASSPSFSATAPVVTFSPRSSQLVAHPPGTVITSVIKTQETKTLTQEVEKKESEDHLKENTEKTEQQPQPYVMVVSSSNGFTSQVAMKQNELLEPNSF
Sequence of HSF1 (Q00613 whole entry): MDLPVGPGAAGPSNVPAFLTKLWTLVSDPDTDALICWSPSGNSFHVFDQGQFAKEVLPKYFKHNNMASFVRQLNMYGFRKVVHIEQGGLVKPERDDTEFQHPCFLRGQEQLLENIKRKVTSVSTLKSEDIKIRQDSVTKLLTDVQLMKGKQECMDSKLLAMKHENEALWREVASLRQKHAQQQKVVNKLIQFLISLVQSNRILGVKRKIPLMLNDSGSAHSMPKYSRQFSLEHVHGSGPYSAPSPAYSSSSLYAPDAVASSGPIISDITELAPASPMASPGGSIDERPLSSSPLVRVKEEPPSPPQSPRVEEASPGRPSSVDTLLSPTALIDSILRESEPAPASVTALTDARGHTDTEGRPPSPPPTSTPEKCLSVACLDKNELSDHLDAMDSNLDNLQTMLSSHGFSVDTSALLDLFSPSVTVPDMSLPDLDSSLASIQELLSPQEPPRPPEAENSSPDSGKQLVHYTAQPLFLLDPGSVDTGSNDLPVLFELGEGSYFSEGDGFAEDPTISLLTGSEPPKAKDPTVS
Sequence of SPIB (Q01892 whole entry): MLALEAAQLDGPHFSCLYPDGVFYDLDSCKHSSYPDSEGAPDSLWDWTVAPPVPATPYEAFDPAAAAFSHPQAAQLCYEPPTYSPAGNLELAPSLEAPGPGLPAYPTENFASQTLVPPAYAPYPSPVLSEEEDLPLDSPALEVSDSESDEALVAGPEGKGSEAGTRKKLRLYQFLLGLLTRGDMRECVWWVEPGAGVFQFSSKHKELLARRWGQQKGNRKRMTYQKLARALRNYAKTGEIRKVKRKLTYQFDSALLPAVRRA

As to GAAGCA, the binding signal with FLI1 is 1.23 fold enrichment (6-mer frequency, TF over GST control); with ELK1, 1.35 fold enrichment (6-mer frequency, TF over GST control); with GABPA it was 1.3 fold enrichment (6-mer frequency, TF over GST control); in the test with ERG, 1.34 fold enrichment (6-mer frequency, TF over GST control); in the test with ELF1, 1.25 fold enrichment (6-mer frequency, TF over GST control); in the test with EHF it was 1.26 fold enrichment (6-mer frequency, TF over GST control). For the same sequence, the binding signal is 1.28 fold enrichment (6-mer frequency, TF over GST control) with SPI1; 1.25 fold enrichment (6-mer frequency, TF over GST control) with SPIB; 1.43 fold enrichment (6-mer frequency, TF over GST control) in the test with ELK3; 1.29 fold enrichment (6-mer frequency, TF over GST control) with FEV; 1.41 fold enrichment (6-mer frequency, TF over GST control) with ETV5; 1.06 fold enrichment (6-mer frequency, TF over GST control) in the test with HSF1. The binding signal with SPIC was 1.19 fold enrichment (6-mer frequency, TF over GST control); with ELF4, 1.27 fold enrichment (6-mer frequency, TF over GST control); with ELK4, 1.2 fold enrichment (6-mer frequency, TF over GST control); in the test with ETV2 it was 1.37 fold enrichment (6-mer frequency, TF over GST control); with ELF3 it was 1.27 fold enrichment (6-mer frequency, TF over GST control); with ETV1, 1.41 fold enrichment (6-mer frequency, TF over GST control).
